Results from PubChem BioAssay (NCI).
This is part of a sample that, as a whole, favours compounds with a hit. Of some 79,000 tested, about 15% had one in any assay. No stated cut-off is given here; in the data, active means growth inhibition above about 70%; inactive means the rest.

Assays:
[1] = NCI Yeast Anticancer Drug Screen. Data for the rad50 strain (AID 155);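 further: 0% = growth of vehicle-only cultures of the same strain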; details: S. cerevisiae rad50 strain growth inhibition; at 50.0 µM; active compounds read high
In short: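 Relative growth inhibition (compound vs vehicle) was measured in yeast with a defined repair-gene alteration.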

[2] = NCI Yeast Anticancer Drug Screen. Data for the mec2-1 strain (AID 157); details: S. cerevisiae mec2-1 strain, at 50.0 µM, active compounds read high
In short: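 Growth inhibition is read against vehicle-treated controls after compound exposure of the mec2-1 yeast strain, which is defective in DNA damage repair or cell cycle control.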

[3] = NCI Yeast Anticancer Drug Screen. Data for the sgs1 mgt1 strain (AID 161);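 further: 0% = growth of cultures given vehicle only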; details: S. cerevisiae sgs1 mgt1 strain, at 50.0 µM, active compounds read high
In short: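 This yeast growth screen uses a strain with defined DNA-repair lesions; compound-treated growth is compared with vehicle-treated growth.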

[4] = NCI Yeast Anticancer Drug Screen. Data for the cln2 rad14 strain (AID 165);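 further: 0% = growth equal to vehicle treated cultures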; details: S. cerevisiae cln2 rad14 strain, at 50.0 µM, active compounds read high
In short: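 Growth inhibition, relative to vehicle-treated controls, is the read-out. The test organism is a yeast strain with defined genetic alterations, cln2 rad14.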

[5] = NCI Yeast Anticancer Drug Screen. Data for the bub3 strain (AID 167); details: S. cerevisiae bub3 mutant strain, at 50.0 µM, active compounds read high
In short: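 Screening used yeast with an engineered genetic alteration affecting cell cycle control. Compound-exposed cultures were compared with vehicle cultures, and reduced growth was taken as inhibition.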

[6] = NCI Yeast Anticancer Drug Screen. Data for the mlh1 rad18 strain (AID 175); details: S. cerevisiae mlh1 rad18 strain growth inhibition; at 50.0 µM; active compounds read high
In short: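 Cells of a genetically altered yeast strain, deficient in DNA damage repair, were treated with compound. Their growth was then compared with that of vehicle-treated cultures to give inhibition.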

Measured: growth inhibition

O=C1COC(C(O)(c2ccccc2)c2ccccc2)C(=O)N1 (stereo unspecified)
inactive: [1] -5.35% | [2] -18.9% | [3] -1.3% | [4] -65% | [5] -21.4% | [6] 6.25%

CCOC(=O)c1[nH]n(-c2ccccc2)c(=O)c1/C=N/C(N)=S
inactive: [1] 2% | [2] -1.95% | [3] -15.8% | [4] 14.1% | [5] 17.8% | [6] 8.45%

Nc1ncnc2c1nc(-c1ccccc1)n2C1OC(CO)C(O)C1O (stereo unspecified)
inactive: [1] 27.4% | [2] 35.2% | [3] -10.7% | [4] 9.75% | [5] 35.5% | [6] 34.4%

O=C1/C(=C2\CCc3ccccc32)Cc2ccccc21
inactive: [1] 14.1% | [2] 5.65% | [3] -4.2% | [4] -1.7% | [5] 34.6% | [6] 8.15%

COC(=O)C12C=CC(C1)n1c(=O)n(-c3ccccc3)c(=O)n12 (stereo unspecified)
inactive: [1] -8.55% | [2] 7.25% | [3] 0.5% | [4] -0.2% | [5] 4.4% | [6] -2.9%

COc1ccc(/C(=C/n2ccnc2)C(=O)c2ccc(OC)c(OC)c2)cc1
inactive: [1] -41.6% | [2] -18.7% | [3] -44.8% | [4] 5.8% | [5] -25.4% | [6] -44.5%

Cc1cc([N+](=O)[O-])ccc1Sc1c2ccccc2nc2ccccc12
inactive: [1] -63.5% | [2] -16.2% | [3] -13.8% | [4] 11.3% | [5] -17.5% | [6] -18.9%

Cn1ncnc1CCc1ccccc1
inactive: [1] -10.3% | [2] -3.9% | [3] -40.5% | [4] -4.55% | [5] -14% | [6] -21.1%

Cc1nc2cc([N+](=O)[O-])ccc2c(NCCCN(C)C)c1C
inactive: [1] 6.6% | [2] 8.35% | [3] 7.25% | [4] -1.45% | [5] -3.5% | [6] -39.6%

CC/C(N)=N\OC(=O)c1ccccc1
inactive: [1] 14.3% | [2] -4.75% | [3] -4.45% | [4] -44.4% | [5] 2.8% | [6] -5%

O=C(O)C(Br)C(Br)C(=O)Nc1cccc(C(F)(F)F)c1 (stereo unspecified)
inactive: [1] 17.4% | [2] -5.55% | [3] 14.9% | [4] 0.6% | [5] -2.15% | [6] 24.4%

CC1=C(C(=O)Nc2ccc([N+](=O)[O-])cc2)C(c2ccc3c(c2)OCO3)C(C(=O)Nc2ccc([N+](=O)[O-])cc2)=C(C)N1
inactive: [1] 8.65% | [2] 15.3% | [3] 21.6% | [4] 24.4% | [5] 10.2% | [6] 7.05%

CCCCCCn1cnc2c(=S)nc[nH]c21
inactive: [1] 24.6% | [2] 8.35% | [3] 10.8% | [4] 7.45% | [5] -0.65% | [6] 12.8%

COc1ccc2c(c1)C(N)CC2=O (stereo unspecified)
inactive: [1] 14% | [2] 7.7% | [3] 0.75% | [4] 8.75% | [5] 1.75% | [6] -12.9%

CN(C)c1nc2oc(-c3ccccc3)c(-c3ccccc3)c2c2nncn12
inactive: [1] 9.65% | [2] 7.45% | [3] 2.9% | [4] 16.9% | [5] 12.1% | [6] -22.5%

Cc1ccc(S(=O)(=O)OC(c2ccccc2)c2ccccc2)cc1
inactive: [1] -7.05% | [2] -10.9% | [3] -0.4% | [4] -17.4% | [5] 0% | [6] -28.8%

N#C/C(=C\c1ccccc1Cl)C(=O)c1ccccc1
inactive: [1] 11.4% | [2] 11.8% | [3] -5.9% | [4] 9.9% | [5] 18.9% | [6] 32.4%

CCN(CC)C(=O)N1CCN(c2ccccc2)CC1
inactive: [1] -1.4% | [2] 12.3% | [3] -4.95% | [4] 5.65% | [5] 3.45% | [6] -23.8%

COc1cc(NCc2ccc3c(c2)OCO3)c([N+](=O)[O-])cc1OC
inactive: [1] 5.15% | [2] 11.3% | [3] 6.6% | [4] -8.6% | [5] 4.3% | [6] -15.7%

COC(=O)C(C)(C)N=CN(C)C
inactive: [1] -19.7% | [2] 13.1% | [3] -7.8% | [4] 15.5% | [5] -27.9% | [6] 3.55%

CN(C)C(=O)c1cccc(C2CCCCC2)c1O
inactive: [1] -10.8% | [2] 1.85% | [3] 14.6% | [4] -81.4% | [5] -18.6% | [6] -14.7%
